Test results from PubChem BioAssay (EPA / NIEHS).
Activity calls are given as the source filed them. How the source made its calls: active means hit-call score of the fitted dose curve at least 0.9, where 1 is the maximum; inactive means score below 0.9.

What was measured:
[1] = ATG_GLI_CIS: Attagene CIS-FACTORIAL HepG2 Assay for human Zinc Finger Protein GLI1 (AID 2282945); settings: HepG2, Attagene cis-factorial reporter mRNA, GLI element; actives raise or lower the signal
In short: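 Bidirectional curve fits relative to DMSO, using reporter mRNA levels from RT-PCR plus capillary electrophoresis. Cells were HepG2 transiently carrying cis-regulated reporter constructs, harvested 24 h after dosing.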

[2] = ATG_ISRE_CIS: Attagene CIS-FACTORIAL HepG2 Assay for human Interferon Regulatory Factor 1 (IRF1) binding to an Interferon-Stimulated Response Element (ISRE) (AID 2282948); settings: HepG2 ISRE cis-reporter (Attagene), mRNA transcription readout; actives raise or lower the signal
In short: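 Endogenous transcription factor activity read as reporter transcript abundance via RT-PCR and capillary electrophoresis. HepG2 cells transiently transfected, 24 h chemical exposure. Gain or loss fitted against DMSO baseline.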

[3] = ATG_M_32_CIS: Attagene CIS-FACTORIAL HepG2 Assay for M32 Transcription Factor (Internal Marker) (AID 2282949); settings: HepG2 Attagene cis-factorial M32 reporter, mRNA; actives raise or lower the signal;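 further: background control marker of the multiplexed CIS panel rather than a real target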
In short: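 HepG2 transfectants (cis-regulated reporter transcription units) dosed 24 h. Reporter mRNA by RT-PCR plus CE, analysed as gain or loss relative to DMSO.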

[4] = ATG_M_06_CIS: Attagene CIS-FACTORIAL HepG2 Assay for M06 Transcription Factor (Internal Marker) (AID 2282950); settings: HepG2 Attagene CIS-FACTORIAL M06 internal marker reporter; actives raise or lower the signal
In short: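 HepG2 cells transiently transfected with cis-regulated multiple reporter transcription units were exposed to chemical for 24 h; reporter mRNA was quantified by RT-PCR, 6-FAM primer labelling, HpaI digestion and capillary electrophoresis, fitted bidirectionally against DMSO.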

[5] = target: Hepatocyte nuclear factor 6 (Homo sapiens) (UniProt Q9UBC0); experiment: ATG_HNF6_CIS: Attagene CIS-FACTORIAL HepG2 Assay for human Hepatocyte Nuclear Factor 6 (HNF6) (AID 2282952); settings: HepG2 Attagene cis-factorial HNF6 reporter transcription; actives raise or lower the signal
Hepatocyte nuclear factor 6 (Homo sapiens), sequence (Q9UBC0 whole entry, looked up): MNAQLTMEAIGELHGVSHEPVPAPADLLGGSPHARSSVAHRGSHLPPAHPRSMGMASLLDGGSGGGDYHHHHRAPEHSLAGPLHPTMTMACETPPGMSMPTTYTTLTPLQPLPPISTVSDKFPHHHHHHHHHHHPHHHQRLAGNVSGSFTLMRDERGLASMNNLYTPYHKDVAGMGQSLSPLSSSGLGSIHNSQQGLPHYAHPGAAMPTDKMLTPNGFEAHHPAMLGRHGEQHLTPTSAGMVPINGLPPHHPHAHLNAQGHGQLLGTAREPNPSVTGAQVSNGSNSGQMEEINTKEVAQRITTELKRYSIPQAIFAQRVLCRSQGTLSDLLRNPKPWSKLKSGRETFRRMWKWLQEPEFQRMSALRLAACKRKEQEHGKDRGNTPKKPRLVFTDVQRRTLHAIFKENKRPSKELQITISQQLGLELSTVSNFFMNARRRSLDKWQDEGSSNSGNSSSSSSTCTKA
In short: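 Activity values derive from bidirectional fitting against DMSO of reporter mRNA levels, measured by capillary electrophoresis of labelled RT-PCR products from HepG2 cells exposed 24 h.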

[6] = ATG_MRE_CIS: Attagene CIS-FACTORIAL HepG2 Assay for human Metal Responsive Element (MRE) (AID 2282954); settings: HepG2 MRE cis-reporter transcription, Attagene multiplex; actives raise or lower the signal
In short: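 Endogenous MRE-dependent transcription read as reporter mRNA in transiently transfected human HepG2 cells at 24 h. RNA reverse-transcribed, PCR-amplified, labelled and resolved by capillary electrophoresis; gain or loss relative to DMSO.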

[7] = ATG_PBREM_CIS: Attagene CIS-FACTORIAL HepG2 Assay for human Phenobarbital-responsive Enhancer Module (PBREM) (AID 2282955); settings: HepG2 PBREM cis-reporter, Attagene multiplexed transcription; actives raise or lower the signal
In short: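 HepG2 cells transiently transfected with multiple cis-regulated reporter units measure endogenous transcription factor activity; 24 h compound exposure. Reporter mRNA quantified by RT-PCR, fluorescent labelling, HpaI digestion and capillary electrophoresis; bidirectional fit versus DMSO.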

[8] = target: Paired box protein Pax-6 (Homo sapiens) (UniProt P26367); experiment: ATG_Pax6_CIS: Attagene CIS-FACTORIAL HepG2 Assay for human Paired Box 6 (PAX6) (AID 2282956); settings: HepG2 CIS-FACTORIAL PAX6 reporter transcription, RNA readout; actives raise or lower the signal
Paired box protein Pax-6 (Homo sapiens), sequence (P26367 whole entry, looked up): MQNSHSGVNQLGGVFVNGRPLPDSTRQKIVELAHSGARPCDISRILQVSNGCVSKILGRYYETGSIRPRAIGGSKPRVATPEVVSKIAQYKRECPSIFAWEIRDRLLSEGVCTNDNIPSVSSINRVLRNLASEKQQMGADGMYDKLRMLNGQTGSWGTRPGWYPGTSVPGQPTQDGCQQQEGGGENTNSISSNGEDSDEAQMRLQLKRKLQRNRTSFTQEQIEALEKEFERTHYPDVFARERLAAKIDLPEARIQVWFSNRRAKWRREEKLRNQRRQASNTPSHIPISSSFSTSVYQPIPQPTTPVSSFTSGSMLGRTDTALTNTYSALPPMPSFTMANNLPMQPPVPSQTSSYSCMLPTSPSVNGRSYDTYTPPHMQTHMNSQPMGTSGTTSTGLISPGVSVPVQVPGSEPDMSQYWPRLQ
In short: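 Read-out is reporter transcript level, measured by RT-PCR with fluorescent primer extension and capillary electrophoresis after 24 h dosing of transfected HepG2 cells. Activity in either direction fitted relative to DMSO control.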

[9] = ATG_PXRE_CIS: Attagene CIS-FACTORIAL HepG2 Assay for human Pregnane X Receptor Element (PXRE) (AID 2282957); settings: HepG2 Attagene CIS-FACTORIAL PXRE reporter, mRNA; actives raise or lower the signal
In short: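 Fluorescent capillary electrophoresis of amplified reporter cDNA gave the signal, collected 24 h after dosing HepG2 cells that held transfected cis-element reporter constructs.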

[10] = ATG_PPRE_CIS: Attagene CIS-FACTORIAL HepG2 Assay for human Peroxisome Proliferator-activated Response Element (PPRE) (AID 2282958); settings: HepG2 PPRE cis-element reporter, Attagene transcription factor profiling; actives raise or lower the signal
In short: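 HepG2 cells are transiently transfected with multiplexed cis-promoter reporter units to report endogenous PPAR activity. After 24 h dosing, reporter mRNA is read by RT-PCR and capillary electrophoresis. Fitting is bidirectional against DMSO.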

[11] = target: Transcription factor Sp1 (Homo sapiens) (UniProt P08047); experiment: ATG_Sp1_CIS: Attagene CIS-FACTORIAL HepG2 Assay for human Specificity Protein 1 (Sp1) (AID 2282961); settings: HepG2 Sp1 cis-reporter transcription, actives raise or lower the signal
Transcription factor Sp1 (Homo sapiens), sequence (P08047 whole entry, looked up): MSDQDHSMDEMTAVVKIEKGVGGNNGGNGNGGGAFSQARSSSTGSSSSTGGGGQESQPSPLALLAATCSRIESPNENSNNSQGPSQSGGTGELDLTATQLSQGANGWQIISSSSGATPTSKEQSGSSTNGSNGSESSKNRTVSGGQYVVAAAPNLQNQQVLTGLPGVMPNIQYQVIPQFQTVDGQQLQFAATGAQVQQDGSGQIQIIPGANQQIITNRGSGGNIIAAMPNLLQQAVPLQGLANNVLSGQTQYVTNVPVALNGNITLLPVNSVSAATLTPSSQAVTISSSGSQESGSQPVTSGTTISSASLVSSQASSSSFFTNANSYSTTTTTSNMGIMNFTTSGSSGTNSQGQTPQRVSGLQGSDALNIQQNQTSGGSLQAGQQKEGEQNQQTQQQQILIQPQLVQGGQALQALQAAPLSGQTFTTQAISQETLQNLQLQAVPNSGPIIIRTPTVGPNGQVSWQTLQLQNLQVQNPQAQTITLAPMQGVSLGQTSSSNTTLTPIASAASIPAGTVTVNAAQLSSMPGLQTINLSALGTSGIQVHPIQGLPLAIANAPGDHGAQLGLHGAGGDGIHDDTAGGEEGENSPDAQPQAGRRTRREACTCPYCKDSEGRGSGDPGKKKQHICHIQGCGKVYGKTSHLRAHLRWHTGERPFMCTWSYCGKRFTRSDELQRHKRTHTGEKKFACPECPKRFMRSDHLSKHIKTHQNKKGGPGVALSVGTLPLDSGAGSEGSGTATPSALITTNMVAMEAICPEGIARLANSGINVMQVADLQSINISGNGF
In short: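 HepG2 cells transiently transfected with multiplexed cis-regulated reporter constructs, chemical exposure 24 h. Reporter mRNA quantified by RT-PCR with capillary electrophoresis; bidirectional fit relative to DMSO.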

[12] = ATG_SREBP_CIS: Attagene CIS-FACTORIAL HepG2 Assay for human Sterol Regulatory Element Binding (SREBP) (AID 2282962); settings: HepG2 Attagene cis-factorial SREBP reporter, mRNA; actives raise or lower the signal
In short: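 Endogenous SREBP activity read as cis-element-driven reporter transcript in transiently transfected HepG2, 24 h post-dosing; quantified via RT-PCR plus capillary electrophoresis of fluorescent fragments. Gain or loss of signal fitted relative to DMSO baseline.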

[13] = target: Signal transducer and activator of transcription 3 (Homo sapiens) (UniProt P40763); experiment: ATG_STAT3_CIS: Attagene CIS-FACTORIAL HepG2 Assay for human Signal Transducer and Activator of Transcription 3 (STAT3) (AID 2282963); settings: HepG2, Attagene cis-factorial STAT3 reporter transcription; actives raise or lower the signal
Signal transducer and activator of transcription 3 (Homo sapiens), sequence (P40763 whole entry, looked up): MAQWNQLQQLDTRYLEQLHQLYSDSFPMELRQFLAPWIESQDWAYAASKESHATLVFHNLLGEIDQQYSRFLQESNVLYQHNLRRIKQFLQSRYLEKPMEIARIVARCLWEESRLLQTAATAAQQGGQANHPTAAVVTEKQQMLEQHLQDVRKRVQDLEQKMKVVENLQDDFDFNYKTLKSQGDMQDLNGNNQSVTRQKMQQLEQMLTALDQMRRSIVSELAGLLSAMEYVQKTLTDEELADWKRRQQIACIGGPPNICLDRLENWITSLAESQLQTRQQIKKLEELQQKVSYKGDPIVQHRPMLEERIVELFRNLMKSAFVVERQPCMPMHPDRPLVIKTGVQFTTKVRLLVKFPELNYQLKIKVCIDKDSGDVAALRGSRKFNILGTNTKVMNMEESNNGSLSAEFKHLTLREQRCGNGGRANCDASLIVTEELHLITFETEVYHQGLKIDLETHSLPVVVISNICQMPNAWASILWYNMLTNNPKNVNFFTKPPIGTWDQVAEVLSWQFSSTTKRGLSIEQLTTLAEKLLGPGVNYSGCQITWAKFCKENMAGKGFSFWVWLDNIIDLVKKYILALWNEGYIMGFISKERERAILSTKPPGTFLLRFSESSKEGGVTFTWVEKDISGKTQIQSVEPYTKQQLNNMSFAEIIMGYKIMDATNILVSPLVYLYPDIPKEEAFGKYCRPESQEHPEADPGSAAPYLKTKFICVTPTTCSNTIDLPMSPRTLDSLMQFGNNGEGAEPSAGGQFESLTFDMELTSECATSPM
In short: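 Readout is reporter transcript quantified by RT-PCR and capillary electrophoresis, with 6-FAM primer extension and HpaI digestion. Total RNA is taken 24 h after dosing transiently transfected HepG2 carrying cis-regulated reporter units. Bidirectional fit against DMSO.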

[14] = ATG_TA_CIS: Attagene CIS-FACTORIAL HepG2 Assay for human TA Basal Promoter (AID 2282964); settings: HepG2 Attagene CIS-factorial TA basal promoter reporter; actives raise or lower the signal
In short: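 HepG2 cells transiently transfected with multiplexed cis-promoter reporter units, dosed 24 h. Reporter mRNA measured by RT-PCR, 6-FAM labelling, HpaI digestion and capillary electrophoresis; bidirectional fit versus DMSO baseline, serving as background control.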

[15] = target: Hypoxia-inducible factor 1-alpha (Homo sapiens) (UniProt Q16665); experiment: ATG_HIF1a_CIS: Attagene CIS-FACTORIAL HepG2 Assay for human Hypoxia Inducible Factor 1 (HIF1A) (AID 2282951); settings: HepG2 Attagene cis-factorial HIF1a reporter transcription; actives raise or lower the signal
Hypoxia-inducible factor 1-alpha (Homo sapiens), sequence (Q16665 whole entry, looked up): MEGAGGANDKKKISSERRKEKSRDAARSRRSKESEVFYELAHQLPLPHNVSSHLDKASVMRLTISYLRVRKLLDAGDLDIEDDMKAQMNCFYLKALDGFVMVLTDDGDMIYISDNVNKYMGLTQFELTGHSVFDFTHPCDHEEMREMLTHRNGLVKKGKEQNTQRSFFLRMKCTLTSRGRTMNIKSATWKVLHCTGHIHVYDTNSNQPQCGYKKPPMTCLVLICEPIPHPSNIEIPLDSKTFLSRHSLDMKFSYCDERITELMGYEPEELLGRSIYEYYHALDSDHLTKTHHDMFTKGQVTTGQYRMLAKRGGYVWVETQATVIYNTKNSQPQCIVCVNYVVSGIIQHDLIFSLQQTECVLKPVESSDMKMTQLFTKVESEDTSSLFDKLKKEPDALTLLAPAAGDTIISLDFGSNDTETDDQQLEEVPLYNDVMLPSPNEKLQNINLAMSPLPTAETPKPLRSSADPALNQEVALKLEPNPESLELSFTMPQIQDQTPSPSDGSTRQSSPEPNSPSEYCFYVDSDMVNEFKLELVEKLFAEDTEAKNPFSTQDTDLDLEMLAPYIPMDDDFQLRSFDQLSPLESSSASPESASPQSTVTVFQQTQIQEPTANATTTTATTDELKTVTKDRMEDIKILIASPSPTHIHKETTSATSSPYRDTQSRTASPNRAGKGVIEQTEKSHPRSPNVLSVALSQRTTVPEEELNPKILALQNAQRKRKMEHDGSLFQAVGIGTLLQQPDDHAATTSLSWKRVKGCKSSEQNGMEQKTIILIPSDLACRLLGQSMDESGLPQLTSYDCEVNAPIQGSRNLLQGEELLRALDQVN
In short: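 HepG2 cells transiently transfected with multiple cis-regulated reporter transcription units measure endogenous transcription factor activity. After 24 h exposure, reporter mRNA is quantified by RT-PCR with 6-FAM labelling, HpaI digestion and capillary electrophoresis. Bidirectional fitting against DMSO.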

[16] = target: Heat shock factor protein 1 (Homo sapiens) (UniProt Q00613); experiment: ATG_HSE_CIS: Attagene CIS-FACTORIAL HepG2 Assay for human Heat Shock Transcription Factor 1 (HSE) (AID 2282953); settings: HepG2 HSE cis-reporter, Attagene RNA transcription; actives raise or lower the signal
Heat shock factor protein 1 (Homo sapiens), sequence (Q00613 whole entry, looked up): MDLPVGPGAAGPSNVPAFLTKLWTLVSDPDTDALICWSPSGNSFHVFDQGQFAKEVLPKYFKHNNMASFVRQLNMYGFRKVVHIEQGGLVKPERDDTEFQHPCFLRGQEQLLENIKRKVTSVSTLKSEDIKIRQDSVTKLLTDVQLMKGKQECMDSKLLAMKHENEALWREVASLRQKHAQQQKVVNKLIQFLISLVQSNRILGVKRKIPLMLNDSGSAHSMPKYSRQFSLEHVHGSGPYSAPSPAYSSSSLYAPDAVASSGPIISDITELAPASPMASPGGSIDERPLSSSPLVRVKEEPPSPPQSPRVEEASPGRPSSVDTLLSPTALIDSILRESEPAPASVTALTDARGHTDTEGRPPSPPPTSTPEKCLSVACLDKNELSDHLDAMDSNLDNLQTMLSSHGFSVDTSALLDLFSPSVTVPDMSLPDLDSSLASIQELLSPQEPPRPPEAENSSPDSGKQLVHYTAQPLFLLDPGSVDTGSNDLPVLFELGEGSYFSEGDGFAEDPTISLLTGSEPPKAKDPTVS
In short: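 HepG2 cells transiently transfected with multiple reporter transcription units under cis-regulatory promoter control, measuring endogenous transcription factor activity. After 24 h chemical exposure, reporter mRNA quantified by RT-PCR, fluorescent labelling, HpaI digestion and capillary electrophoresis; bidirectional fit versus DMSO.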

[17] = ATG_RORE_CIS: Attagene CIS-FACTORIAL HepG2 Assay for human RAR-related Orphan Receptor Element (RORE) (AID 2282959); settings: HepG2 Attagene cis-factorial RORE reporter, mRNA; actives raise or lower the signal
In short: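 HepG2 cells carrying transiently transfected cis-regulated reporter units; RORE-driven reporter mRNA quantified 24 h post-dosing by RT-PCR, 6-FAM primer extension, HpaI digestion and capillary electrophoresis. Bidirectional fit versus DMSO.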

[18] = ATG_Sox_CIS: Attagene CIS-FACTORIAL HepG2 Assay for human SRY-box transcription factor (SOX) (AID 2282960); settings: HepG2 Attagene cis-factorial SOX reporter, mRNA; actives raise or lower the signal
In short: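 HepG2 cells transiently transfected with multiple cis-regulated reporter units, then dosed for 24 h. Reporter mRNA quantified by RT-PCR, fluorescent labelling, HpaI digestion and capillary electrophoresis; bidirectional fit versus DMSO.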

Measured: AC50

C[N+](C)(C)CCO
not listed: [15] | [16] | [17] | [18]
inactive: all other assays above

Cc1cc(N)n(-c2ccccc2)n1
active: [9] 39.5 µM
not listed: [3]
inactive: all other assays above

CCOC(=O)CC1(C)OCC(C)O1 (stereo not drawn)
not listed: [4] | [14]
inactive: all other assays above

CC(=O)C1=C(C)[C@@H]2C[C@@]3(C1)[C@H](C)CC[C@H]3C2(C)C
inactive: [8] | [10] | [17] | [18]
active: [1] 166 µM | [2] 73.2 µM | [3] 148 µM | [4] 75.3 µM | [5] 186 µM | [16] 24.5 µM | [6] 146 µM | [7] 161 µM | [9] 1.91 µM | [11] 50.5 µM | [12] 71.8 µM | [13] 150 µM | [14] 159 µM

CC(=O)Nc1cc(S(=O)(=O)O)cc2cc(S(=O)(=O)O)c(N=Nc3ccccc3)c(O)c12
not listed: [3]
inactive: all other assays above

C=CC(O)CCCCC (stereo not drawn)
active: [15] 26.9 µM | [8] 58.6 µM | [18] 100 µM
not listed: [4]
inactive: all other assays above
